In PubChem BioAssay AID1376 (SRMLSC, 2008):
The whole screen tested about 220,000 compounds, of which about 530 (0.24%) were called active. Rule as the data show it: active = inhibition above about 13%; inconclusive = no clear call, values can overlap the other calls; inactive = below that. This excerpt belongs to a sample that is enriched for actives. Potency and affinity values are given separately.

These compounds were tested against Bifunctional protein GlmU (Mycobacterium tuberculosis (strain ATCC 25618 / H37Rv)) (UniProt P9WMN3) (assay: inhibition of mycobacterial GlmU enzyme – biochemical, glucosamine-1-phosphate acetyltransferase (AID 1376;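 also: 0% = complete reaction with vehicle and 100% = reaction without substrate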)). Conditions: M. tuberculosis GlmU acetyltransferase enzyme assay; active compounds read high;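 tested at 30 µM in the primary screen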.
Chain of Bifunctional protein GlmU (Mycobacterium tuberculosis (strain ATCC 25618 / H37Rv)) (P9WMN3 whole entry, looked up): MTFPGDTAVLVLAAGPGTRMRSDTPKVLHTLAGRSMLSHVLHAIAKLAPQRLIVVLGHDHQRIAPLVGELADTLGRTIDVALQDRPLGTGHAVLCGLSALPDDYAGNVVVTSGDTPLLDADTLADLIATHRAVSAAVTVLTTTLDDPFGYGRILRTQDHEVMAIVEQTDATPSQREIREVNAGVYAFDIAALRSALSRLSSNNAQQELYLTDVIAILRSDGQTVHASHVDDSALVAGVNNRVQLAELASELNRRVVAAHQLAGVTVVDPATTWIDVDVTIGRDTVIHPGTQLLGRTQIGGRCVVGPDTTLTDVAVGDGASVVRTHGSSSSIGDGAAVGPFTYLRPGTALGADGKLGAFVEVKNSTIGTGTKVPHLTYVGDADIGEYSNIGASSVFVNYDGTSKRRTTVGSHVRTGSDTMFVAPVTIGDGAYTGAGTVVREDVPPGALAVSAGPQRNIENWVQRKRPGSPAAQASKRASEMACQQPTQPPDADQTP

Row | Structure (SMILES) | inhibition
1 | O=C(NC(=S)NNC(=O)c1ccccc1F)c1cccnc1 | 3.92% (inactive)
2 | CCN(CC)C(=O)CSc1nc2ccccc2c(=O)n1CC | -0.44% (inactive)
3 | O=C(/C=C/c1ccc2ccccc2n1)N1CCN(S(=O)(=O)c2ccccc2F)CC1 | -1.23% (inactive)
4 | Cc1ccc(C)c(/C(O)=C2\C(=O)C(=O)N(CCCn3ccnc3)C2c2ccncc2)c1 (configuration not stated) | -3.1% (inactive)
5 | O=C1C(Cl)=C(Nc2ccccc2)C(=O)c2ccccc21 | -4.13% (inactive)
6 | O=C1c2cccc(O)c2C(=O)c2c(O)cccc21 | 6.42% (inactive)
7 | Cc1ccc(N2C(=O)c3ccccc3C2C(=O)c2ccc(C)c(C)c2O)cc1 (configuration not stated) | -5.61% (inactive)
8 | Cc1cc(C)c(C(=O)COC(=O)c2cc([N+](=O)[O-])ccc2NCCO)cc1C | 0.91% (inactive)
9 | COc1ccc2c(c1)c(C(=O)CN1CCC3(CC1)OCCO3)c(C)n2C | 13% (active)
10 | COc1cc(/C=C2\CC/C(=C\c3cc(OC)c(OC)c(OC)c3)C2=O)cc(OC)c1OC | -2% (inactive)
11 | CCn1ncc2c(OCc3ccc(C#N)cc3)cc(C)nc21 | 13% (active)
12 | COc1ccc(NC2=NC3(CCCCC3)N=C(N)N2)cc1 | 26% (active)
13 | COc1ccc(C2NC(=S)NC(C)=C2C(=O)Nc2ccccn2)cc1 (configuration not stated) | 2.34% (inactive)
14 | O=C(O)c1cccc(-n2cccc2/C=C2/NC(=O)N(Cc3ccccc3F)C2=O)c1 | 7.3% (inactive)
15 | COc1cccc(NC2=NC3(CCCCC3)N=C(N)N2)c1 | 0.3% (inactive)
16 | CCOc1ccc(CNC(=O)CCS(=O)(=O)Cc2ccc(C)cc2)cc1OC | 2.73% (inactive)
17 | O=C(O)c1ccccc1SCc1cn2cc(Br)ccc2n1 | 0.7% (inactive)
18 | NC(=O)C1(N2CCCCC2)CCN(C(=S)Nc2cc(F)cc(F)c2)CC1 | 3.46% (inactive)
19 | O=C1C(Cl)=C(Nc2ccccc2O)C(=O)N1c1ccccc1 | 42.6% (active)
20 | O=C(O)c1cccc(S(=O)(=O)N2CCN(C(c3ccccc3)c3ccccc3)CC2)c1 | -1.93% (inactive)
21 | COc1ccc(-c2c(-c3ccc(OCC(=O)NN)cc3O)n[nH]c2C(F)(F)F)cc1 | 13.2% (active)
22 | COc1ccc(/C=C(\C)c2nc(C)c(-c3ccccc3)c(=O)[nH]2)cc1 | 4.53% (inactive)
23 | O=C(O)Cn1cc(/C=c2/sc3nc4ccccc4n3c2=O)c2ccccc21 | -3.15% (inactive)
24 | Cc1ccc(/C(O)=C2\C(=O)C(=O)N(CC(C)O)C2c2ccccn2)cc1 (configuration not stated) | -0.84% (inactive)
25 | O=C(Nc1cccc(Cl)c1)Nc1ccccc1C(=O)O | 2.52% (inactive)

Row | Structure (SMILES) | inhibition
26 | COC(=O)c1nnn(-c2nc(N3CCOCC3)nc(N3CCOCC3)n2)c1C | 0.09% (inactive)
27 | CCCCn1c(SCC(=O)NCc2ccco2)nc2ccc(N3CCOCC3)cc2c1=O | 5.76% (inactive)
28 | O=C(CN1N=C(c2ccccc2)CCC1=O)NCCN1CCc2ccccc2C1 | -1.06% (inactive)
29 | O=C(COC(=O)c1c[nH]c(=O)[nH]c1=O)NCc1ccccc1 | 13.3% (active)
30 | CCCCCOc1ccc(C(=O)N(Cc2ccco2)C2CCS(=O)(=O)C2)cc1 (configuration not stated) | 2.23% (inactive)
31 | COc1cc(C(=O)Nn2c(O)c(C3=c4ccccc4=NC3=O)sc2=S)ccc1O | 4.03% (inactive)
32 | CC1CCc2c(sc3ncnc(NS(=O)(=O)c4cccs4)c23)C1 (configuration not stated) | 0.41% (inactive)
33 | COc1cccc(/C=N/n2c(-c3ccco3)nc3ccccc3c2=O)c1OC | -2.22% (inactive)
34 | S=c1nc(C2CCCCC2)[nH]c2ccccc12 | -2.69% (inactive)
35 | Cc1cc2c(o1)CC(C)(C)CC2=O | 1.91% (inactive)
36 | CC(=O)c1ccc(C)cc1OC(=O)c1cccc(F)c1 | 3.37% (inactive)
37 | O=S1(=O)c2ccccc2N=NN1Cc1cc(Cl)cc(Cl)c1 | 3.2% (inactive)
38 | Cc1c(F)cccc1NS(=O)(=O)c1ccc2c(c1)NC(=O)CO2 | -2.89% (inactive)
39 | CC(C)C(=O)N1CCN(c2ccc(NC(=O)c3cccs3)cc2)CC1 | -0.11% (inactive)
40 | CCn1c2ccccc2c2cc(/C=N/n3cn[nH]c3=S)ccc21 | 13% (active)
41 | COc1ccccc1Nc1nc(N)nc(CSCCO)n1 | 1.91% (inactive)
42 | CCCCCCn1c(CN2CCN(CCO)CC2)nc2c1c(=O)n(C)c(=O)n2C | 2% (inactive)
43 | Cc1ccc2nc3c(nc2c1C)C(O)=C3O | 2.69% (inactive)
44 | NC(=O)[C@@H]1CC2(CC(c3cccc(NC(=O)COc4ccc(Cl)cc4)c3)=NO2)CN1C(=O)COc1ccc(Cl)cc1 (some centres not stated) | 3.68% (inactive)
45 | COc1ccc(C(=O)N/C(=C\c2cccc3ccccc23)C(=O)N2CCN(C)CC2)cc1OC | 0.44% (inactive)
46 | COc1ccc(NC(=O)C2=C(C)Nc3nc(CCCO)nn3C2c2ccc(OC)c(OC)c2)cc1 (configuration not stated) | 6.23% (inactive)
47 | CC(C)NC(=O)c1ccccc1NC(=O)CS(=O)(=O)Cc1ccccc1 | -2.67% (inactive)
48 | Cc1ccc(C(=O)Nc2ccc(Oc3ccc(C(=O)O)c(C(=O)O)c3)cc2)cc1C | 47.7% (active)
49 | COCCn1cnnc1SCC(=O)Nc1cccc(S(=O)(=O)N2CCCCCC2)c1 | 1.58% (inactive)
50 | CN(C)c1cc(Nc2ccc(O)cc2)c([N+](=O)[O-])c2nonc12 | 0.57% (inactive)

Row | Structure (SMILES) | inhibition
51 | O=C1c2ccccc2C(=O)N1OCc1ccc(Cl)cc1 | -2.04% (inactive)
52 | CC(Sc1nnc2ccccn12)C(=O)Nc1ccc(Cl)cn1 (configuration not stated) | 8.91% (inactive)
53 | O=C1S/C(=C\C=C\c2ccco2)C(=O)N1c1ccc(O)cc1 | 11.9% (inactive)
54 | Cc1ccc(/C=N/NC(=O)C[n+]2ccccc2)o1 | 5.08% (inactive)
55 | C/C(=N\OCc1ccc(C#N)cc1)c1cc2ccccc2o1 | 14% (active)
56 | COc1cc(/C=C2\SC(c3ccc(C)cc3)=NC2=O)cc(OC)c1O | 5.86% (inactive)
57 | CCOC(=O)c1cc(-c2ccc(F)cc2)n(CC(=O)Nc2nccs2)c1C | -5.76% (inactive)
58 | COc1ccc(OC)c2c1C(=O)c1ccccc1C2=O | 1.18% (inactive)
59 | CSC1=NSC2=NC(=O)/C(=C/c3coc4ccccc4c3=O)C(=N)N12 | 8.95% (inactive)
60 | Cc1cc(C(=O)CSc2n[nH]c(N)n2)c(C)n1-c1ccccc1 | 1.04% (inactive)
61 | CC(=O)Nc1ccc2cc3ccc(NC(C)=O)cc3nc2c1 | 29.2% (active)
62 | O=C(CCN1C(=O)c2ccccc2C1=O)NC(=S)Nc1ccccc1Cl | -2.84% (inactive)
63 | N#Cc1c(N2CCCCC2)nc(N)c2c(N)nc(SCC(=O)O)cc12 | 13.1% (active)
64 | O=C1C2C3C=CC(C3)C2C(=O)N1CCCCCCN1C(=O)C2C3C=CC(C3)C2C1=O (configuration not stated) | -4.36% (inactive)
65 | CCc1ccc(CN(C)CCc2ccccn2)cc1 | 1.82% (inactive)
66 | COC(=O)Cc1ccc(NC(=S)NCCO)cc1 | -2% (inactive)
67 | Cc1ccccc1CN1[C@@H](Cc2ccccc2)COCCS1(=O)=O | -3.47% (inactive)
68 | CCC(=O)Nc1ccc(Oc2ccc3c(c2)C(=O)N(c2ccc(O)cc2)C3=O)cc1 | 2.87% (inactive)
69 | COc1cc(C(=O)O/N=C(\N)c2ccccn2)cc(OC)c1OC | 13.3% (active)
70 | O=C(CSc1nnc(-c2ccco2)c(-c2ccco2)n1)c1ccccc1 | 0.16% (inactive)
71 | Cc1cc(C(=O)CSc2n[nH]c(N)n2)c(C)n1-c1ccc(F)cc1 | 13% (active)
72 | CC1=CC(C)C(C(=O)O)C(C(=O)O)C1 (configuration not stated) | 4.72% (inactive)
73 | O=C(N/N=C/c1ccc(-c2cccc([N+](=O)[O-])c2)o1)c1ccccc1O | 0.51% (inactive)
74 | CN(C)c1ccc(/C=C2\C(=N)N3C(=NC2=O)Sc2cc(S(C)(=O)=O)ccc23)cc1 | -6.57% (inactive)
75 | Cc1n[nH]c(=O)nc1N/N=C/c1ccc(O)c([N+](=O)[O-])c1 | 5.79% (inactive)

Row | Structure (SMILES) | inhibition
76 | COC(=O)CSc1nc(N)c(C#N)c(-c2ccco2)c1C#N | 21.7% (active)
77 | CNC(=S)Nc1ccc(Nc2ccccc2)cc1 | 1.36% (inactive)
78 | CN1CCc2nc(SCc3cccc(Br)c3)c(C#N)cc2C1 | 13% (active)
79 | COc1cccc(-c2nnc(SCCC(=O)O)n2C)c1 | -2.35% (inactive)
80 | CN1C(=O)NC(=O)/C(=C/c2ccc(C(=O)O)cc2)C1=O | 2.77% (inactive)
81 | O=c1c2ccccc2oc2ncccc12 | 3.79% (inactive)
82 | CC12CCC(C(=O)NCc3ccccc3)(OC1=O)C2(C)C (configuration not stated) | 1.44% (inactive)
83 | COc1ccc(Cl)cc1NC(=O)NC(C)C | -2.94% (inactive)
84 | Cc1ccccc1NC(=O)CS(=O)(=O)c1cn(CC(=O)N2CCOCC2)c2ccccc12 | -2.25% (inactive)
85 | CN(c1ccccc1)S(=O)(=O)c1ccc(NC(=S)NC(=O)c2ccccc2)cc1 | 0.7% (inactive)
86 | CCN(CC)C(=O)c1ccc2c(c1)C1C(Cl)C(Sc3ccccc3[N+](=O)[O-])CC1C(C(=O)O)N2 (configuration not stated) | -0.47% (inactive)
87 | CCCC(c1nnnn1CCc1ccccc1)N1CCN(C(=O)c2ccco2)CC1 (configuration not stated) | 5.26% (inactive)
88 | Cn1c(=NC(=O)CN2C(=O)C3CC=CCC3C2=O)sc2ccccc21 (configuration not stated) | -0.18% (inactive)
89 | CCCCNc1ccc(C(=O)O)cc1 | -0.8% (inactive)
90 | Cc1ccccc1-c1cc(=O)c2c(O)cccc2o1 | -2.72% (inactive)
91 | CC1CC(=O)c2c(cc3c(-c4c(O)cc(O)c5c(O)c6c(cc45)OC(C)CC6=O)c(O)cc(O)c3c2O)O1 (configuration not stated) | 18.9% (inactive)
92 | Cc1cccc(-c2nc3c(c(SCC(=O)N(C)C)n2)CCCC3)c1 | -3.93% (inactive)
93 | Cc1cc(C(=O)CN2C(=O)C(=O)N(C3CCCC3)C2=O)c(C)n1-c1ccc(F)cc1 | 7.31% (inactive)
94 | Cc1ccc(-c2nnn(CC(=O)N(Cc3ccco3)C(C(=O)NC(C)(C)C)c3ccc(C)o3)n2)o1 (configuration not stated) | 13% (active)
95 | CCC(C)(NC(=O)Cc1c[nH]c2ccccc12)C(=O)NC1CCCCC1 (configuration not stated) | 0.49% (inactive)
96 | CCOc1ccc(NC(=O)Cn2sc3nc(C)cc(C)c3c2=O)cc1 | 14.9% (active)
97 | CCn1c2ccccc2c2cc(NC(=O)CSc3nnc(-c4ccc(OC)c(OC)c4)n3N)ccc21 | 3.95% (inactive)
